# From paper PMC4552634, “A New Set of Chemical Starting Points with Plasmodium falciparum Transmission-Blocking Potential for Antimalarial Drug Discovery” (PLoS ONE, 2015)
# The whole screen tested about 13,000 compounds, of which about 3,200 (25%) showed an effect of 50% or more. Some of the results follow.
# Test system: P. falciparum stage V gametocytes
# Design: BacTiter-Glo ATP luminescence viability of purified stage V gametocytes in 384-well plates, per cent inhibition versus DMSO
# Conditions: 48 h, 5 µM; inhibitor
row,SMILES,% Inhibition [%]
1,Cc1cc(N)c2cc(NC(=O)/C=C/c3ccc([N+](=O)[O-])cc3)ccc2n1 [TCMDC-139335],102.5
2,COc1ccc(Cl)cc1N1CCN(CCCNC(=O)c2ccc(-c3nc4cc(Cl)c(F)cc4[nH]3)c(F)c2)CC1 [TCMDC-140098],-15.17
3,CS(=O)(=O)c1ccc(CCNCc2ccc(-c3ccc(CN(C(=O)C4CC(=O)c5ccccc54)C4Cc5ccccc5C4)cc3)nc2)cc1 (stereo not drawn) [TCMDC-141509],97.27
4,CC(C)(C(=O)Nc1ccc(C2CCC(NCC3CC3)CC2)c(Cl)c1)c1cccc(OC(F)F)c1 (stereo not drawn) [TCMDC-134643],32
5,CC1(C)N=C(N)N=C(N)N1c1cccc(C(F)(F)F)c1 [TCMDC-124504],-28.24
6,CCCCCc1ccc(N2C(N)=NC(N)=NC2(C)C)cc1 [TCMDC-137709],8.731
7,N=C(N)c1ccc2[nH]c(-c3cc4cc(C(=N)N)ccc4o3)cc2c1 [TCMDC-137436],-17.43
8,CS(=O)(=O)Cc1ccc(Nc2nccc(N3CCCc4cc(NC(=O)Nc5cccc(C(F)(F)F)c5)ccc43)n2)cc1 [TCMDC-134309],69.84
9,CNCCNc1nccc(N2CCc3ncnc(Nc4ccc(OCc5cccc(F)c5)c(Cl)c4)c3C2)n1 [TCMDC-135478],99.42
10,COc1cc(OC)cc(-c2nn(-c3ccc([N+](=O)[O-])cc3Cl)c(=S)n2Cc2ccco2)c1 [TCMDC-135128],93.16
11,Cc1ccccc1C1CCN(C2CCC(NC(=O)c3ccc(-c4cccs4)s3)CC2)CC1 (stereo not drawn) [TCMDC-134105],-3.744
12,OC(CNCc1ccccc1OCc1ccccc1)c1cc(C(F)(F)F)cc(C(F)(F)F)c1 (stereo not drawn) [TCMDC-140300],-49.16
13,COc1ccc2nccc(N3CCC(CCNCc4ccc5c(n4)NC(=O)CS5)CC3)c2c1.Cl [TCMDC-141905],-14.76
14,COCc1nc(-c2ccccc2)nc(N2CCN(C(=O)NC(C)C)CC2)c1Cc1ccccc1F [TCMDC-124782],9.126
15,FC(F)(F)CNc1nc(Nc2ccc3ncccc3c2)nc2[nH]ccc12 [TCMDC-132120],26.12
16,Cc1ccccc1C1CCN(C2CCC(NC(=O)c3cc4cc(C(C)C)ccc4[nH]3)CC2)CC1 (stereo not drawn) [TCMDC-133554],15.06
17,COc1ccc(C(=O)CC(=O)c2ccc(OC)cc2OC)c(OC)c1 [TCMDC-123465],12.1
18,CC(Cc1ccc(NC(=O)CCCc2ccccc2)cc1)NCCc1cccc(Cl)c1 (stereo not drawn) [TCMDC-139883],22.17
19,CC1(C)N=C(N)N=C(N)N1OCCCOc1ccc(N)cc1 [TCMDC-131698],-10.87
20,NC(=O)C1Cc2ccccc2CN1CC(=O)Nc1ccccc1Sc1ccccc1 (stereo not drawn) [TCMDC-124863],48.06
21,CN(C)Cc1ccc(-c2ccc3c(Nc4ccc(Oc5ccccn5)cc4)ccnc3c2)o1 [TCMDC-138425],93.82

row,SMILES,% Inhibition [%]
1,CS(=O)(=O)c1ccccc1CNC(=O)c1cccc(-c2ccc(-c3nc4cc(C(F)(F)F)ccc4[nH]3)cc2)c1 [TCMDC-132506],-36.65
2,CNCCNCc1cccc(-c2ccc(-c3nc4ccc(C(F)(F)F)cc4[nH]3)cc2)c1 [TCMDC-132834],79.7
3,C=CCOc1ccc(Cc2cnc(N)nc2N)cc1CCC [TCMDC-137639],-18.38
4,CC1(C)N=C(N)N=C(N)N1OCCCOc1cccc2ccccc12 [TCMDC-131626],30.73
5,CN(C)CCNCc1cccc(-c2ccc3c(Nc4ccc(F)cc4Cl)ccnc3c2)c1 [TCMDC-138412],66.82
6,CN(C)Cc1ccc2cc(NC(=O)c3ccc(-c4ccc(Cl)cc4)cc3)ccc2n1 [TCMDC-134644],5.45
7,COc1ccc(Nc2nccc(NCCNC(=O)Nc3ccccc3F)n2)cc1 [TCMDC-133645],-48.4
8,CCOC(=O)c1ccc2nc(-c3ccc(C(=O)NC4CCN(Cc5ccccc5)CC4)s3)[nH]c2c1 [TCMDC-140575],-23.22
9,CS(=O)(=O)CCN(CCS(C)(=O)=O)Cc1ccc(-c2ccc3ncnc(Nc4ccc(OCc5cccc(F)c5)c(Cl)c4)c3c2)o1 [TCMDC-138624],0.5882
10,CCCc1cc(NCc2ccncc2)nc(Nc2ccc(F)cc2)n1 [TCMDC-134012],34.89
11,NC(=O)c1cccc(-n2ccc3cc(CNC4Cc5ccccc5C4)ccc32)c1 [TCMDC-133416],99.63
12,COc1ccc2ncc(F)c(CCN3CCC(NCc4cc(C)c5c(c4)OCCO5)CC3)c2n1 [TCMDC-136209],19.66
13,CC(C)Sc1ccc(Cl)cc1CON1C(N)=NC(N)=NC1(C)C [TCMDC-131322],57.4
14,COc1ccc(C2CC(=O)C3=C(C2)NC(C)=C(C(=O)OC2CCCC2)C3c2cccc(O)c2)cc1 (stereo not drawn) [TCMDC-125631],10.18
15,NCCCOc1cnc(-c2ccccc2)c2nc(-c3nonc3N)n(CCc3ccccc3)c12 [TCMDC-136216],116.7
16,Cc1cccn2c(=O)c3cc(C(=O)NC(C)c4ccccc4)c(=N)n(CCc4ccccc4)c3nc12 (stereo not drawn) [TCMDC-124469],-59.42
17,COc1ccccc1CNC(=O)c1cc(C2CC2)nc2c1cnn2C(C)C [TCMDC-125250],49.1
18,c1ccc(Oc2ccc(Nc3ccnc4cc(-c5ccc(CNCCN6CCOCC6)o5)ccc34)cc2)cc1 [TCMDC-138398],12.11
19,COc1ccc(Nc2nccc(N3CCC(NC(=O)C(C)c4ccc(Cl)cc4)CC3)n2)cc1 (stereo not drawn) [TCMDC-133633],29.63
20,O=C(Nc1ccc([N+](=O)[O-])cc1O)Nc1ccccc1Oc1ccccc1 [TCMDC-139010],-27.06
21,Fc1ccc2[nH]c(-c3ccc(-c4ccc(CNCC5CCCO5)cc4)cc3)nc2c1.O=C(O)C(F)(F)F (stereo not drawn) [TCMDC-133097],36.17
